# Test results published in publication PMC4336329 (PLoS ONE, 2015).
# The whole screen tested about 310,000 compounds, of which about 14,000 (4.5%) showed an effect of 50% or more. The effect is printed as a negative number. The list comes from a sample in which strong results are over-represented; it also holds similar structures and randomly drawn compounds.
# Molecular target: human ether-à-go-go-related gene (hERG) potassium channel (human, UniProt Q12809)
# Experiment: primary screen, population patch clamp on CHO cells stably expressing hERG; higher = less effect of the substance
# 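Also: peak tail current of the secondary pulse compared with the same well before compound.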
# Sequence of human ether-à-go-go-related gene (hERG) potassium channel (Q12809 whole entry, looked up): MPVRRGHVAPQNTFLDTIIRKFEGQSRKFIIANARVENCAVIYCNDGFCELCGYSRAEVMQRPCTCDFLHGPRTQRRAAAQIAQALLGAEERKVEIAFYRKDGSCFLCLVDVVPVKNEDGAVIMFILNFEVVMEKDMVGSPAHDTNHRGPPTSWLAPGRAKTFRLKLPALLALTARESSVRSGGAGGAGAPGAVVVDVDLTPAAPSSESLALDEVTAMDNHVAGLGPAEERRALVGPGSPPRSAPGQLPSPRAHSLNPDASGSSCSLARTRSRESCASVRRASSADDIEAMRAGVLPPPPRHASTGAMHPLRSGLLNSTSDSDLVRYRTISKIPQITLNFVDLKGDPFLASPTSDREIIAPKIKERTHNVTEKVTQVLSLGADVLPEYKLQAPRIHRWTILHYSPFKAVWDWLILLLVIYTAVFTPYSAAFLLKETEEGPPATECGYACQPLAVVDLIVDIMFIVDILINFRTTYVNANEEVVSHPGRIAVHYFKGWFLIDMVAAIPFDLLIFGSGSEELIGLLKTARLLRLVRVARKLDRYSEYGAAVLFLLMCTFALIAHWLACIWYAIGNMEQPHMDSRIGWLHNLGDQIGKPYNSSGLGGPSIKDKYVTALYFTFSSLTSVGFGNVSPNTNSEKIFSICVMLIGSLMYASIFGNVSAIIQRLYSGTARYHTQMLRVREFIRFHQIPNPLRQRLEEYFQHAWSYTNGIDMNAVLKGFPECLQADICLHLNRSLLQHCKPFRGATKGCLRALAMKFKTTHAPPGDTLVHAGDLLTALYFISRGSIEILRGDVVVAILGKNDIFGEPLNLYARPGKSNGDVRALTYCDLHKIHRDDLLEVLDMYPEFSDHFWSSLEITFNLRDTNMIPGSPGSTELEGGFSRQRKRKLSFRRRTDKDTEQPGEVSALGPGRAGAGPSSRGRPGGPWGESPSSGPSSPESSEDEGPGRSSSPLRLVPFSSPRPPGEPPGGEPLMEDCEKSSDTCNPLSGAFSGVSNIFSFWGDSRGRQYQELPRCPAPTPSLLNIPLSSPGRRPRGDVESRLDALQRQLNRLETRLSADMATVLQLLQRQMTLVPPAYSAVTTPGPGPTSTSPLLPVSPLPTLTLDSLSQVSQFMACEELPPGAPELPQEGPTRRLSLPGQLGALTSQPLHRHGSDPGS
row,SMILES,"hERG current change (%, negative = inhibition) at 10uM"
1,CCOC(=O)N1CCN(C(=O)C2CCN(C(=O)c3ccc(C(C)(C)C)cc3)CC2)CC1,-31%
2,Cc1ccc(S(=O)(=O)N(C)c2ccc(OC(=O)CN3C(=O)NC4(CCCC4)C3=O)cc2)cc1,-14.4%
3,CCCCC12CN3CCN(CC(C3)/C1=N\NC(=O)c1ccccc1N)C2,-70.8%
4,COc1ccc(OC)c(NC(=O)c2ccc(CN3CCc4ccccc4C3)cc2)c1,3.78%
5,COc1ccc(S(=O)(=O)N2CCN(C)CC2)cc1C,7.28%
6,O=C(C[n+]1cc(Br)cc2ccccc21)c1ccccc1.[Br-],-21.7%
7,CCOC(=O)C1CCN(Cc2cc(C(C)(C)C)c(O)c(C(C)(C)C)c2)CC1,-63.1%
8,O=C(O)C(=O)O.c1ccc(OCCN2CCN(C(c3ccccc3)c3ccccc3)CC2)cc1,-14.6%
9,Cc1ccccc1CCNC(=O)C1CCCN(c2cnccn2)C1 (stereo not shown),-0.76%
10,Cc1ccc(NC(=O)CN2CCCCCC2)cc1[N+](=O)[O-],23.1%
11,CC(=O)N=c1c(C#N)cc2c(=O)n3ccccc3nc2n1Cc1ccccc1,-40.2%
12,COc1ccc2c(c1)OC(O)(C(F)(F)F)CC2=O (stereo not shown),-5.68%
13,CSc1ccc(/C=C/C(=O)N2CCCN(C)CC2)cc1.Cl,-26.6%
14,CCC1CCCCN1C(=S)NC1CCCCC1 (stereo not shown),17.2%
15,NC(=O)N/N=C/c1ccc(-c2cccc(C(F)(F)F)c2)o1,-4.87%
16,O=C(CCl)NN=C(c1ccccc1)c1ccccc1,0.333%
17,O=C1CCN(CCCc2ccccc2)CCN1[C@H](CO)c1ccccc1,-29.7%
18,COc1ccccc1NS(=O)(=O)c1cc(C(=O)NCC2CCCO2)ccc1C (stereo not shown),-36.8%
19,CCN(CCNC(=O)CC1Oc2ccccc2NC1=O)c1ccccc1 (stereo not shown),9.82%
20,O=C(Nc1cccnc1)c1cc2cc(Br)ccc2o1,8.93%
21,O=C(Cc1ccccc1F)NC1CCSc2ccccc21 (stereo not shown),-13%
22,Nn1c(SCC(=O)NC2CCCCC2)nnc1-c1ccco1,4.3%

row,SMILES,"hERG current change (%, negative = inhibition) at 10uM"
1,CCOC(=O)C(=O)NN=C(c1ccccc1)c1ccccc1,9.79%
2,Br.CCCCCCCCOC(=O)c1c(CSC(=N)N)n(C)c2cc(Br)c(OC(C)=O)cc12,-22.8%
3,OCCC1CN(Cc2cccn2-c2ncccn2)CCN1Cc1ccc(F)cc1 (stereo not shown),-73.7%
4,Cc1cc(NC(=O)COC(=O)[C@@H](NS(=O)(=O)c2ccccc2)C(C)C)no1,-7.67%
5,O=C(O)CCc1cccnc1,7.55%
6,O=C(O)C(=O)O.O=C(c1ccccc1)c1ccc(OCCCCN2CCCCC2)cc1,-52.6%
7,CCOC(=O)c1c(C)[nH]c(C(=O)COC(=O)CNS(=O)(=O)c2ccc(C)cc2)c1C,11.8%
8,C/C(=C\c1ccccc1)CN1CCC(C(=O)N2CCC(C)CC2)CC1.O=C(O)C(=O)O,-63%
9,Cc1cccc(NC(=O)CN2CCN(C(=O)C(C)Oc3ccc(C#N)cc3)CC2)c1C (stereo not shown),-76.9%
10,Cc1[nH]n(-c2ccccc2)c(=O)c1/C=N/N1C(=O)c2cccc3cccc(c23)C1=O,3.73%
11,O=C(NCCC(=O)N1CCCC1)c1ccccc1Cl,22%
12,O=c1c2cc(Cl)ccc2nc(-c2ccccc2Cl)n1O,16.4%
13,CN(C)CCN(C(=O)COc1ccc(Cl)cc1)c1nc2cc3c(cc2s1)OCO3,-5.52%
14,COCCCNC(=O)/C=C/c1ccc(OCc2c(F)cccc2Cl)cc1,-1.25%
15,Cn1c(=O)c(C(=O)COC(=O)c2cc(-c3ccco3)nc3ccccc23)c(N)n(Cc2ccccc2)c1=O,-12.2%
16,C=C(C)c1cccc(C(C)(C)NC(=O)NC2CCN(Cc3ccccc3)CC2)c1.Cl,-55.5%
17,CC1=C(C(=O)OCC2CCCCC2)C(c2ccc(O)cc2)NC(=O)N1 (stereo not shown),12.7%
18,O=C(c1ccccc1Cc1ccccc1)N1CCN(S(=O)(=O)c2ccccc2)CC1,-6.88%
19,NC(=O)c1ccccc1NC(=O)NC1CCCCC1,-6.68%
20,OCCCNc1nc(-c2ccc(Cl)cc2)nnc1-c1ccccc1,-40%
21,CCOc1ccc(-c2nc(C)sc2CC(=O)O)cc1,11%
22,Cl.NCCOc1ccccc1-c1ccccc1,-11.1%

row,SMILES,"hERG current change (%, negative = inhibition) at 10uM"
1,COc1ccc2c(Cl)c(-c3nnc(SCC(=O)c4ccccc4)n3C)sc2c1,8.28%
2,CCc1ccc(OCC(=O)Nc2nnc(-c3ccco3)s2)cc1,11.5%
3,CC/C(=N\N=C1\SC(C)C(=O)N1Cc1ccco1)c1ccccc1 (stereo not shown),4.18%
4,Cc1noc(C)c1CCC(=O)NC1CCCN(Cc2ccc(CC(C)C)cc2)C1 (stereo not shown),-66.8%
5,CCOC(=O)c1ccc(NC(=O)C2C3C=CC(C3)C2C(=O)O)cc1 (stereo not shown),4.67%
6,CCOc1ccc(-n2nnnc2-c2nc3ccccc3s2)cc1,11.9%
7,CN1CCN(C(=O)C2=C[C@H](c3ccc(Br)cc3)C[C@H](OCCCCO)O2)CC1,-47.7%
8,O=C1CCN(CCc2ccccc2)CCN1CCOc1ccccc1,-72.8%
9,CC(/C=N/NC(=O)c1ccc(Cn2cc([N+](=O)[O-])cn2)o1)=C\c1ccccc1,-5.3%
10,CCOc1ccc(CNc2nc3ccccc3n2C)cc1,-31.4%
11,CCN1CCN(Cc2cc(OC)c3c(c2)OCO3)CC1,9.99%
12,O=C(c1cn(CC2CCCCC2)nn1)N1CCN(c2ccc(F)cc2)CC1,-52.5%
13,CC(CN1CCCCC1)OC(=O)c1ccc(Cl)cc1.Cl (stereo not shown),-36.4%
14,Cc1c(N2CCCC2)cc2c(c1NC(=O)c1ccccc1Cl)C(C)(C)CC2(C)C,-25.6%
15,CCCOc1ccc(/C(O)=C2/C(=O)C(=O)N(CCCOC)C2c2ccncc2)cc1 (stereo not shown),-53.1%
16,COc1ccc(CN2CCN(C(=O)c3cccs3)CC2)c(OC)c1OC,-6.53%
17,CCOC(=O)C(=CNc1cc(C)ccc1-n1cccc1)C(=O)OCC,2.05%
18,CCN(Cc1ccccc1)S(=O)(=O)c1ccc(C(=O)N(CCCN(C)C)c2nc3cc4c(cc3s2)OCCO4)cc1.Cl,-27.5%
19,CN=CC1=C(O)c2ccccc2C1=O,14.7%
20,Cc1cc(OCC(=O)OCC(=O)Nc2cc(C(F)(F)F)ccc2N2CCOCC2)ccc1Cl,11.1%
21,CCOC(=O)C1Sc2[nH]c(=O)sc2C(c2ccc(Cl)cc2)C1C(=O)OCC (stereo not shown),-1.1%
22,CCN1CCc2nc(N)oc2CC1.Cl,1.67%

row,SMILES,"hERG current change (%, negative = inhibition) at 10uM"
1,O=C(CCCSc1nc2ccccc2[nH]1)Nc1nnc(C2CC2)s1,-1.62%
2,CN1C(C(=O)NCc2cccc(Br)c2)CC2Cn3c(nc4cc(Cl)c(Cl)cc43)C21 (stereo not shown),-75.8%
3,COc1ccc(CN2C(=O)c3cccnc3C2=O)cc1S(=O)(=O)N(C)Cc1ccco1,-13.3%
4,COc1cc(CNC(=O)C2CC2)ccc1OCc1ccccc1,-11.8%
5,Cc1ccc(C(=O)NC2CC(=O)N(c3ccc4c(c3)OCCO4)C2)cc1[N+](=O)[O-] (stereo not shown),14.6%
6,CCN(CC)CCNC(=O)C(C)c1nn(C)c(=O)c2ccccc12 (stereo not shown),8.67%
7,CCOc1ccccc1CN1CCN(C2CCOCC2)CC1CCO (stereo not shown),9.47%
8,C1=C(c2ccccc2)Nc2ncnn2C1c1ccccc1 (stereo not shown),-5.26%
9,O=S(=O)(c1ccccc1)c1nc(-c2cccs2)oc1NCc1cccnc1,-50.5%
10,Cl.O=C(NCCCN1CCOCC1)C(=O)c1c[nH]c2ccccc12,-3.03%
11,CN1C(=O)/C(=C/c2cccc(Cl)c2)Sc2ccc(C(=O)N3CCCC3)cc21,-49.7%
12,O=C(CNC(=O)c1ccc(OC(F)F)cc1)NCC1CCCO1 (stereo not shown),2.87%
13,COc1ccccc1OCCNC(=O)c1ccc2c(c1)CCC2,-5.96%
14,Cc1cc(OC(C)C(=O)NCCCn2ccnc2)c2c(C)c(C)c(=O)oc2c1 (stereo not shown),-76.7%
15,Cc1ccc(NC(=O)C2CSC3(C)CCC(=O)N23)cc1S(=O)(=O)N1CCCCCC1 (stereo not shown),-55.4%
16,CCCCCCn1c(=O)c(C(=O)Nc2nnc(C)s2)c(O)c2ccccc21,-1.74%
17,O=C(NCc1n[nH]c(=S)n1-c1ccc(Cl)c(Cl)c1)c1ccc(S(=O)(=O)N2CCOCC2)cc1,14.5%
18,O=C(CC1N=C2c3ccccc3N=C(SCc3ccccc3Cl)N2C1=O)NCc1ccco1 (stereo not shown),-47%
19,COc1cc2c(cc1OC)CN(C(=O)/C=C/c1ccc([N+](=O)[O-])cc1)CC2,-55.1%
